Screening results (PubChem)
The list is not random: actives were taken first. Their share in the collection is about 11%.
Pf growth 48h = Primary qHTS for delayed death inhibitors of the malarial parasite plastid, 48 hour incubation. AID 504832, 2011. Potency, µM (series often up to 28.7 µM), most hits filed as inhibitors. P. falciparum luciferase growth in erythrocytes, 48 h. 5.9% of 310,000 active
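First compound was added to culture medium, then infected red cells at 0.1% parasitemia and 2% hematocrit (final). After incubation at 37 C under 5% CO2, luciferase detection reagent was dispensed and light output recorded.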
HCV inhibitor = qHTS Assay for Inhibitors of Hepatitis C Virus (HCV); Huh7.5.1 HCVcc-Cre infection, luciferase reporter, 44 h; Potency, µM (titrated, usually from 41.8 µM), hits mostly inhibitors; 3.4% of 340,000 active
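1,000 cells/well; 4 h culture; + compound; + HCVcc-Cre (~0.5 moi); 44 h; luciferase substrate, RT 15 min; read 15 sec.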
Pf growth 96h = Primary qHTS for delayed death inhibitors of the malarial parasite plastid, 96 hour incubation; 6.9% of 320,000 active; P. falciparum luciferase reporter growth, 96 h; Potency, µM (series often up to 28.7 µM), most hits filed as inhibitors; AID 504834, 2011
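Readout is luminescence from an integrated firefly luciferase in P. falciparum. Red cells, 2% hematocrit and 0.05% parasitemia final, were cultured with compound through two parasite generations (96 hours) at 37 C, 5% CO2.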
AMA1 RON2 block = qHTS for Inhibitors of AMA1-RON; Towards Development of Antimalarial Drug Lead: Primary Screen; Potency, µM (highest dose often 58.2 µM), usual class: inhibitors; AID 720542, 2013; 0.2% of 360,000 active; AlphaScreen AMA1-biotinylated RON2 peptide binding; note: nearly all actives have a fitted effect of over 45% in size
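AMA1 (3D7) with his tag at 25 nM final met compounds first, then biotinylated RON2 peptide at 25 nM; detection used donor plus acceptor beads, 10 µg/mL apiece, read by AlphaScreen after 30 min at room temperature.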
Each line names hits and unclear results; the compound was inactive in the other large screens. Calls come from the whole dose curve; as a rule, active = well fitted curve in the direction sought with a large enough effect; inconclusive = small, poorly fitted or top-dose-only effect, or another doubt; inactive = no such curve, though single readings can be large; an effect the other way counts as inactive or inconclusive.

COC(=O)CSc1ccc2nnc(-c3ccc(OC)c(OC)c3)n2n1	none
COc1ccccc1Oc1nc2c(c(=O)n(Cc3ccccc3F)c(=O)n2C)n1C	HCV inhibitor inconclusive, Pf growth 96h 15µM
O=C(CSc1nnc(CCCN2C(=O)c3cccc4cccc(c34)C2=O)n1-c1ccccc1)NCCCN1CCOCC1	Pf growth 48h 9.3µM
CCCC[C@@H]1C=C(C(=O)O)[C@H](c2ccc(CC)cc2)N1S(=O)(=O)c1ccc(C)cc1	HCV inhibitor 0.56µM (no result: Pf growth 48h, Pf growth 96h)
COCCN(CC(=O)Nc1cccc(C)c1C)C(=O)C1(c2ccc(Cl)cc2)CCC1	none (no result: Pf growth 48h, Pf growth 96h)
CCOC(=O)C1=CN(Cc2ccco2)S(=O)(=O)NC1c1ccc(F)c(Cl)c1 (centres undefined)	none (no result: Pf growth 48h, Pf growth 96h)
CCOC(=O)C1CCCN(C(=O)c2ccc3c(c2)N(C)C(=O)/C(=C/c2ccccc2Cl)S3)C1 (centres undefined)	Pf growth 48h inconclusive, HCV inhibitor 11.2µM, Pf growth 96h 0.415µM
Cn1cccc1C(=O)NC(=O)COC(=O)c1cc(Cl)ccc1[N+](=O)[O-]	none
Cc1ccc(C2C(C#N)=C(N)N(N(C)C)C3=C2C(=O)CCC3)cc1 (centres undefined)	none
COc1ccc(CN(C)C(C)C(=O)Nc2ccc(S(=O)(=O)N3CCCCC3)cc2)c(OC)c1 (centres undefined)	HCV inhibitor inconclusive (no result: Pf growth 48h, Pf growth 96h)
CC1(C(=O)Nc2cccnc2)Cc2c(-c3ccc4c(c3)OCO4)ccnc2O1 (centres undefined)	none (no result: Pf growth 48h, HCV inhibitor, Pf growth 96h)
O=C(COc1ccc(F)cc1)c1ccc2c(c1)CCCC2	none (no result: Pf growth 48h, Pf growth 96h)
Cc1ccc(/C=C/C(=O)Nc2ccc(O)c3c(=O)cc(-c4ccccc4Cl)oc23)cc1	Pf growth 48h inconclusive, HCV inhibitor inconclusive, Pf growth 96h 10µM
O=c1ccc(-c2ccc(S(=O)(=O)N3CCN(c4cccc(Cl)c4)CC3)o2)n[nH]1	Pf growth 96h inconclusive
COc1ccc(Cl)cc1NC(=O)c1ocnc1C	HCV inhibitor inconclusive, Pf growth 96h 1µM
COc1ccccc1C(=O)NCC(=O)OCCCOC(=O)CNC(=O)c1ccccc1OC	none
CCCC(C)NC(=O)C1CC(=O)N(CCc2ccc(F)cc2)C1 (centres undefined)	Pf growth 96h 0.928µM
CCN(CC)C(=O)C1CCN(Cc2cn(C)nc2-c2ccc(Oc3ccccc3)cc2)CC1	Pf growth 48h 7.4µM
O=C(NC(C(=O)N/N=C/c1ccccn1)c1n[nH]c(=O)c2ccccc12)c1ccccc1 (centres undefined)	Pf growth 96h inconclusive
COc1ccc(NC(=O)c2sc3ncnc(N4CCN(c5ccccn5)CC4)c3c2C)cc1Cl	Pf growth 48h 6.6µM, HCV inhibitor 6.3µM, Pf growth 96h inconclusive
N#Cc1ccc(NC(=O)COC(=O)CSc2nnc(-c3ccc(Cl)cc3)o2)cc1	none
Cn1c(SCc2ccc(Cl)cc2)nnc1-c1ccc2nonc2c1	none
CCC1CCCCN1CCN1C(=O)C2C(C(=O)Nc3ccc(OC)cc3)C3C=CC2(O3)C1C(=O)NC1CCCCC1 (centres undefined)	Pf growth 48h inconclusive
COc1cc(CNC(C)C23CC4CC(CC(C4)C2)C3)cc(OC)c1OC (centres undefined)	Pf growth 48h 12µM, Pf growth 96h inconclusive
Cc1ccc(Cn2c(=N)c(C#N)cc3c(=O)n4cccc(C)c4nc32)cc1	Pf growth 96h 14.7µM (no result: HCV inhibitor, AMA1 RON2 block)
CC1CC(Nc2ccccc2)c2ccccc2N1C(=O)c1cccnc1 (centres undefined)	Pf growth 48h inconclusive, HCV inhibitor 5.6µM
CCOC(=O)c1cnn(-c2ccc(Cl)cc2)c1C1CCN(C(=O)OC(C)(C)C)CC1	HCV inhibitor 13µM, AMA1 RON2 block inconclusive (no result: Pf growth 48h)
Cc1c(C(=O)Nc2ccc3c(c2)OCCO3)sc2ncnc(N3CCCCC3C)c12 (centres undefined)	Pf growth 48h inconclusive, HCV inhibitor 11µM
Cc1ccc(Sc2ccc(CN3CCCCC3)cc2[N+](=O)[O-])cc1	Pf growth 48h inconclusive, HCV inhibitor inconclusive, Pf growth 96h inconclusive
C=C1SC(=Nc2c(C)cc(C)cc2C)N(C(=O)c2sc3ccccc3c2Cl)C12CCCCC2	Pf growth 48h inconclusive, Pf growth 96h 1.65µM
c1ccc(N(c2ccccc2)c2nc(N3CCCC3)nc(-n3ccnc3)n2)cc1	Pf growth 48h 5.9µM, HCV inhibitor inconclusive, Pf growth 96h inconclusive
CC1CN(S(=O)(=O)c2cccc(C(=O)N3CCC(C(N)=O)CC3)c2)CC(C)O1 (centres undefined)	none (no result: Pf growth 48h, Pf growth 96h)
Cc1cc(C)c2cc(C#N)c(NCCNC(=O)c3ccncc3)nc2c1	none (no result: Pf growth 48h, HCV inhibitor, Pf growth 96h)
Cc1ccc2cc(C(c3nnnn3Cc3ccccc3)N3CCc4ccccc43)c(=O)[nH]c2c1 (centres undefined)	HCV inhibitor inconclusive, Pf growth 96h 6.6µM (no result: Pf growth 48h)
NNc1nc(Nc2ccc([N+](=O)[O-])cc2)nc(N2CCCCCC2)n1	Pf growth 48h 4.1µM
